Reference: PubChem BioAssay (NCATS)
Inconclusive results are not listed. The source made the active and inactive calls. Unless noted, calls come from the whole dose curve.

Assays:
[1] = biological target: Peroxisome proliferator-activated receptor delta (Homo sapiens) (UniProt Q03181); experiment: qHTS assay for small molecule agonists of peroxisome proliferator-activated receptor delta signaling (AID 588534);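 note: 0% = DMSO basal wells and 100% = positive control agonist at 10 µM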
How it was run: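 Cell-based beta-lactamase reporter assay run in agonist mode: cells seeded and incubated 5 hrs at 37 C, compounds added and incubated 18 hrs at 37 C. CCF4 dye fluorescence read after 2 hrs at RT; EC50 and efficacy from Hill fits.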

[2] = qHTS assay for small molecule antagonists of peroxisome proliferator-activated receptor delta signaling (AID 588535; active = well fitted inhibition curve with a large enough effect in the signal ratio, with a control signal flat, not every such curve was filed as active; the % refers to the signal ratio;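 for max response: cells co-treated with a PPAR-delta agonist as stimulator during compound exposure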); conditions: HEK293T PPARd-UAS-bla, beta-lactamase FRET ratio, 18 h; 460 nm channel
How it was run: (§1)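 Cell-based beta-lactamase assay in antagonist mode: 4000 HEK293T PPAR-delta-UAS-bla cells per well, 5 hr preincubation then 18 hr compound incubation at 37 C. IC50 obtained by Hill equation fitting.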

[3] = biological target: Peroxisome proliferator-activated receptor delta (Homo sapiens) (UniProt Q03181); experiment: as above
How it was run: as §1

[4] = biological target: Vitamin D3 receptor (Homo sapiens) (UniProt P11473); experiment: qHTS assay for small molecule antagonists of vitamin D receptor signaling (AID 588541);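 note: receptor activated by calcitriol during compound treatment; series mostly up to about 77 µM; % is set by controls: 0 for no effect and ±100 for the full control effect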
How it was run: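 Antagonist-mode beta-lactamase reporter assay: HEK293T VDR-UAS-bla cells were exposed to titrated compound alongside 1-alpha,25-dihydroxyvitamin D3 at 3 nM final for 16 h. Values were normalized to the 50 nM agonist control and DMSO basal, with IC50 and efficacy from Hill equation fits.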

[5] = biological target: Vitamin D3 receptor (Homo sapiens) (UniProt P11473); experiment: qHTS assay for small molecule agonists of vitamin D receptor signaling (AID 588543);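 note: 0% = DMSO basal and 100% = reference agonist control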
How it was run: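 Agonist-mode beta-lactamase reporter: HEK293T VDR-UAS-bla cells in charcoal-stripped 2% FBS, compound series 16 h 37 C, CCF4 2 h RT. EC50 from Hill fit, scaled against DMSO and 50 nM calcitriol control.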

[6] = qHTS assay for small molecule agonists of retinoid X receptor alpha signaling (AID 588544); conditions: HEK293T RXRa-UAS-bla, beta-lactamase reporter, 18 h; 530 nm emission;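 for activation: 0% = DMSO basal wells and 100% = reference agonist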
[7] = biological target: Retinoic acid receptor RXR-alpha (Homo sapiens) (UniProt P19793); experiment: as above
[8] = biological target: Thyroid hormone receptor beta (Homo sapiens) (UniProt P10828); experiment: qHTS assay for small molecule agonists of thyroid hormone receptor beta signaling (AID 588545)
How it was run: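 Agonist-mode beta-lactamase reporter assay, HEK 293 cells, 2% charcoal/dextran FBS; cells plated 4 hrs, compound 18 hrs at 37 C, CCF4 2 hrs RT. Normalized to 10 nM T3 (100%) and DMSO (0%); Hill fit gives EC50, efficacy.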

[9] = qHTS assay for small molecule antagonists of retinoid X receptor alpha signaling (AID 588546; active = well fitted inhibition curve with a large enough effect in the signal ratio, with a control signal flat, not every such curve was filed as active; the % refers to the signal ratio;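 note: cells stimulated with 9-cis-retinoic acid as agonist; % is set by controls: 0 for no effect and ±100 for the full control effect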); conditions: HEK293T RXRa-UAS-bla, beta-lactamase ratio, antagonist mode; measured here: W530 green channel, cytotoxicity proxy
How it was run: (§2)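 Beta-lactamase reporter inhibition, read as CCF4 fluorescence ratio (ex 405, em 460/530 nm) after 2 h at RT. HEK293T UAS-bla cells, 2500/well, were stimulated with 9-cis-RA at 500 or 100 nM final alongside test compound for 18 h at 37 C.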

[10] = biological target: Retinoic acid receptor RXR-alpha (Homo sapiens) (UniProt P19793); experiment: as above; conditions: HEK293T RXRa-UAS-bla, beta-lactamase ratio, antagonist mode
How it was run: as §2

[11] = qHTS assay for small molecule activators of the p53 signaling pathway (AID 651743; active = well fitted activation curve with a large enough effect in the signal ratio, not every such curve was filed as active; the % refers to the signal ratio; note: series mostly up to about 92 µM; % of control where 0% means no effect); conditions: HCT-116 p53RE-bla, beta-lactamase FRET ratio, 16 h; activation: stronger effect = higher value
How it was run: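 Screen for p53 pathway agonists uses stably transfected p53RE-bla HCT-116 cells, 4,000 per well, treated 16 h at 37 C with compounds in DMSO.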

[12] = qHTS assay for small molecule activators of the nuclear factor-kappa B (NF-kB) signaling pathway (AID 651749; active = well fitted activation curve with a large enough effect in the signal ratio; the % refers to the signal ratio; note: series mostly up to about 77 µM; % of control where 0% means no effect); conditions: NF-kB-bla ME-180 cells, beta-lactamase FRET ratio, 16 h; activation: stronger effect = higher value
How it was run: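 Stably transfected ME-180 line; NF-kB response element upstream of beta-lactamase. Treatment: compound or DMSO, 16 hr. Detection: fluorescent FRET substrate.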

[13] = qHTS assay for environmental chemicals that activate the Aryl hydrocarbon Receptor (AhR) signaling pathway (AID 651777; active = well fitted curve in the direction sought with a large enough effect; an effect the other way counts as inactive or inconclusive; note: nearly all actives have a fitted effect of over 15% in size; note: potency is the fitted concentration of half-maximal effect; for activation: % of control where 0% means no effect); conditions: 1A2-DRE human hepatoma cells, luciferase, 24 h; activation: stronger effect = higher value
How it was run: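 Stable CYP1A2 promoter/DRE-luciferase human hepatoma line treated 24 hr; One-Glo luminescence, 30 min RT.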

[14] = biological target: Peroxisome proliferator-activated receptor alpha (Homo sapiens) (UniProt Q07869); experiment: qHTS assay for small molecule agonists of the peroxisome proliferator-activated receptor alpha (PPARalpha) signaling pathway (AID 651778; active = well fitted curve in the direction sought with a large enough effect; an effect the other way counts as inactive or inconclusive; note: % of control where 0% means no effect); conditions: PathHunter PPARalpha complementation, chemiluminescence, 6 h; max response: stronger effect = higher value
How it was run: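 Chemiluminescence from complemented enzyme reported PPARalpha activation in cells after 6 hr of compound treatment at 37 C. The detection reagent was incubated for 60 min at room temperature, and compounds were scored as agonists.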

[15] = qHTS assay for small molecule agonists of the antioxidant response element (ARE) signaling pathway measured by Nrf2-dependant transcriptional activity (AID 720636; active = well fitted curve in the direction sought with a large enough effect in the repeat runs; an effect the other way counts as inactive or inconclusive;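 note: HepG2 cells with an ARE-driven luciferase reporter; % of control where 0% means no effect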)
How it was run: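 Reporter gene assay, HepG2 ARE-luc: 16 hr compound, 37 C, 5% CO2; read-out luciferase luminescence.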

[16] = qHTS assay for small molecule agonists of the antioxidant response element (ARE) signaling pathway measured by Nrf2-dependant transcriptional activity - cell viability counter screen (AID 720653; active = well fitted curve in the direction sought with a large enough effect in the repeat runs; an effect the other way counts as inactive or inconclusive; note: % is set by controls: 0 for no effect and ±100 for the full control effect); conditions: ARE-bla HepG2 viability, CellTiter-Glo ATP luminescence, 16 h; max response: stronger effect = lower value
How it was run: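 Cytotoxicity counter screen: intracellular ATP quantified by CellTiter-Glo luminescence in the same ARE-bla HepG2 plates, after 16 h compound exposure and a 2 h beta-lactamase substrate step.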

[17] = qHTS assay for cell viability of HEK293 cells (AID 743288; active = well fitted curve in the direction sought with a large enough effect; an effect the other way counts as inactive or inconclusive; note: % is set by controls: 0 for no effect and ±100 for the full control effect; nearly all actives have a fitted effect of over 50% in size); conditions: ATP luminescence (CellTiter-Glo), 18 h; max response: stronger effect = lower value
How it was run: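 Total intracellular ATP, measured with a luciferase-coupled reagent, indicates the number of viable HEK293 cells. Exposure to test chemicals lasts 18 h at 37 C in 1,536-well format at 2,000 cells/well.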

[18] = biological target: Nuclear receptor subfamily 1 group I member 2 (Rattus norvegicus) (UniProt Q9R1A7); experiment: qHTS assay for small molecule activators of the rat pregnane X receptor (rPXR) signaling pathway (AID 651751; call rule not given here; note: 0% is about no effect); conditions: rPXR reporter cells, luciferase (One-Glo), 24 h
[19] = biological target: Bile acid receptor (Homo sapiens) (UniProt Q96RI1); experiment: qHTS assay for small molecule agonists of farnesoid X receptor signaling (AID 588527); conditions: HEK293T FXR-UAS-bla, beta-lactamase ratio, 16 h; activation: stronger effect = higher value;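 note: series mostly up to about 77 µM; 0% = vehicle basal and 100% = reference agonist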
How it was run: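 Quantitative HTS used FXR-UAS-bla HEK293T cells with 16 h compound incubation at 37 C. EC50 values came from concentration-response curves normalized to chenodeoxycholic acid.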

[20] = qHTS assay for cell viability of the p53RE-bla HCT-116 cell line (AID 743292; active = well fitted curve in the direction sought with a large enough effect; an effect the other way counts as inactive or inconclusive; note: % is set by controls: 0 for no effect and ±100 for the full control effect; nearly all actives have a fitted effect of over 55% in size)
How it was run: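 Readout: CellTiter-Glo luminescence after 30 min RT. Treatment: compounds in DMSO, 16 h, 37 C. Cells: CellSensor p53RE-bla HCT-116, 4,000/well, preincubated 5 h.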

Retinoic acid receptor RXR-alpha (Homo sapiens), sequence (P19793 whole entry, looked up): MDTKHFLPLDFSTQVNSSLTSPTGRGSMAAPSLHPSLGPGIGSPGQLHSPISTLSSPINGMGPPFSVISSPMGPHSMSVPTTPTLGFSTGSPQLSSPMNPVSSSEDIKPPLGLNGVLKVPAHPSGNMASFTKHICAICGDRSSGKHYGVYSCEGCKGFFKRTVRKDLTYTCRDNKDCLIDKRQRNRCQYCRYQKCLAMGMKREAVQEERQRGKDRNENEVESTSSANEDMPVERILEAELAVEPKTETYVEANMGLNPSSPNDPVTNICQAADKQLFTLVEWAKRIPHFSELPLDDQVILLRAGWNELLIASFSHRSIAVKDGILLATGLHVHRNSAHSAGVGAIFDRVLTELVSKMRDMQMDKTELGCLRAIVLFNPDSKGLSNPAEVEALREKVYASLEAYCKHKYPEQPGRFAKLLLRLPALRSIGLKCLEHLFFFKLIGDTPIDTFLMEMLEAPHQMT
Peroxisome proliferator-activated receptor alpha (Homo sapiens), sequence (Q07869 whole entry, looked up): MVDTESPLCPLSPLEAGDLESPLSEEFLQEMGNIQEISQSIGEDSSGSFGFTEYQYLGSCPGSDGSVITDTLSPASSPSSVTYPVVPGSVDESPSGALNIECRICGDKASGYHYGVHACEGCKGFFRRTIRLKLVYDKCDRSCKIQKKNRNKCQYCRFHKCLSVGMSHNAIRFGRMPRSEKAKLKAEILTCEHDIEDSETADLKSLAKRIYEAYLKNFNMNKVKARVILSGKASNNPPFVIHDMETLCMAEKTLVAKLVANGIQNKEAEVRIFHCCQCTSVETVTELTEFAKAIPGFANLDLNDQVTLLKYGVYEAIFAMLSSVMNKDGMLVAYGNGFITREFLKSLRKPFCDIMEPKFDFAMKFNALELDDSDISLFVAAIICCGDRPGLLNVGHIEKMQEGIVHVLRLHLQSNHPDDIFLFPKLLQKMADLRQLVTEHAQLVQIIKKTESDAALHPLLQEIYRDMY
Nuclear receptor subfamily 1 group I member 2 (Rattus norvegicus), sequence (Q9R1A7 whole entry, looked up): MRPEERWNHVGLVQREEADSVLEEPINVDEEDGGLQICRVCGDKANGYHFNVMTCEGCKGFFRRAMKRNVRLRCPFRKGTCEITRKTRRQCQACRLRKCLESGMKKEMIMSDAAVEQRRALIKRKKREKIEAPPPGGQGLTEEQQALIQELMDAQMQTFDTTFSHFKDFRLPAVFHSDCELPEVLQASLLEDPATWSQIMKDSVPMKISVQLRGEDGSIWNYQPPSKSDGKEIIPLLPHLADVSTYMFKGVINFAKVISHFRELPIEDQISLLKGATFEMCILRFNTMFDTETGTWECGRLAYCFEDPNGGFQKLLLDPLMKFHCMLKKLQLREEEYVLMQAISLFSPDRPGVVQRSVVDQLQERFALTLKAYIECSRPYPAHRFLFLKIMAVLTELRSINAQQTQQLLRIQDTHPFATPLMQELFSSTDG
Thyroid hormone receptor beta (Homo sapiens), sequence (P10828 whole entry, looked up): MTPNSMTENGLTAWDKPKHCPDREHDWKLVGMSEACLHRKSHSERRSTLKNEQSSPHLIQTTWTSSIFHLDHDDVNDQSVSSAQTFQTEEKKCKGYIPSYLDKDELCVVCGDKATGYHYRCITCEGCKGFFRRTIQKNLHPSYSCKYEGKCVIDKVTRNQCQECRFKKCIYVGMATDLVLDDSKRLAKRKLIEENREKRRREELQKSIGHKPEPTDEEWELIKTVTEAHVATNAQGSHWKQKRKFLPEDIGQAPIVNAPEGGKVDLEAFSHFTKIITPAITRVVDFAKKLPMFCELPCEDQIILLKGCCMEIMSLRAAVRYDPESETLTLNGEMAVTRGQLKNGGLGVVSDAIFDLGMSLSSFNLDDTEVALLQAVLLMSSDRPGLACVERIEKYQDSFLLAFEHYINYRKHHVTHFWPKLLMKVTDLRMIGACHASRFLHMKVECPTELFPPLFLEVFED
Vitamin D3 receptor (Homo sapiens), sequence (P11473 whole entry, looked up): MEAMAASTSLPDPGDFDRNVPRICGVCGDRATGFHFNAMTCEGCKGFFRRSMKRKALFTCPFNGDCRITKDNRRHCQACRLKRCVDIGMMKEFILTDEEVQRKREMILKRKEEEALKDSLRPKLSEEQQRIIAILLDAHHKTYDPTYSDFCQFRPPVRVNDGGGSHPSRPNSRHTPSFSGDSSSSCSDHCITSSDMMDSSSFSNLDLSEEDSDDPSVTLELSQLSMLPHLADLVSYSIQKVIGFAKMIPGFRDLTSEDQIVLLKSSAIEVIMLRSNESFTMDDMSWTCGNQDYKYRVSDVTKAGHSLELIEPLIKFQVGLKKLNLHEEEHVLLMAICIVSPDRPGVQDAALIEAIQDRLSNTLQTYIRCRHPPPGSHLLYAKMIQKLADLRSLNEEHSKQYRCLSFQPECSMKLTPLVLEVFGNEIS
Peroxisome proliferator-activated receptor delta (Homo sapiens), sequence (Q03181 whole entry, looked up): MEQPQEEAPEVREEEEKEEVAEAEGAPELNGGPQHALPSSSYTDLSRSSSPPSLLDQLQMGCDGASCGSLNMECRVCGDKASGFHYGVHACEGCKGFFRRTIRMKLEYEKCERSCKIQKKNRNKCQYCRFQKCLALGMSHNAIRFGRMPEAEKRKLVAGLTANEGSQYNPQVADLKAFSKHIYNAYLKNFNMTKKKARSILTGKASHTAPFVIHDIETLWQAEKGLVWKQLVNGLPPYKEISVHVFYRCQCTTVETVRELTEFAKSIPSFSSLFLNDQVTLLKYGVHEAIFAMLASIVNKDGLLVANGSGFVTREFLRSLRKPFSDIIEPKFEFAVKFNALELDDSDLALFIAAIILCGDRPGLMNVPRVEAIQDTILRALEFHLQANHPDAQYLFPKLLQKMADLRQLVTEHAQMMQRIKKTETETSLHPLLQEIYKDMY
Bile acid receptor (Homo sapiens), sequence (Q96RI1 whole entry, looked up): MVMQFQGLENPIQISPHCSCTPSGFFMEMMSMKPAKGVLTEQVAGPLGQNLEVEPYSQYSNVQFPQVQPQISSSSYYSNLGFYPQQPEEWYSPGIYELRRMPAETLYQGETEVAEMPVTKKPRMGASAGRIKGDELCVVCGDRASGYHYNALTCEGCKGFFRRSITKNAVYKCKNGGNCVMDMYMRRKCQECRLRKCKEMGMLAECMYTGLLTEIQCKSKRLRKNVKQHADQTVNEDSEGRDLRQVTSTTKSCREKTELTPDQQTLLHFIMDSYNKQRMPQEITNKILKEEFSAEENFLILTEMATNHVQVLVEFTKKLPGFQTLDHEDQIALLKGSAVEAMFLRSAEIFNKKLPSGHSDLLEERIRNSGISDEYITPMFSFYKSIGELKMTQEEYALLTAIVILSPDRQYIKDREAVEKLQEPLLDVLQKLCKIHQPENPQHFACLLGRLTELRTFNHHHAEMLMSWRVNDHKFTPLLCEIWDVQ

COc1cc(OC)nc(NC(=O)NS(=O)(=O)c2cc(NC=O)ccc2C(=O)N(C)C)n1
-3.56%: max response [6]
inactive: outcome [1] | Potency [3] | Potency [4] | outcome [5] | Potency [7] | Potency [8] | max response [10] 14.5% | activation [11] -3.45% | activation [12] 1.99% | activation [13] -3.78% | max response [14] -4.09% | Potency [15] | max response [16] 11% | max response [17] -24.7% | max response [18] -9.56%
-2.91%: max response [9]
-27.4%: max response [2]

Cn1c(-c2ccccc2)cc(-c2ccccc2)[n+]1C
17.2%: max response [9]
inactive: outcome [1] | Potency [4] | outcome [5] | Potency [7] | max response [10] -10.3% | activation [13] -2.45% | max response [14] -0.162% | Potency [15] | max response [16] -21.3% | max response [17] 5.36% | max response [18] -12.3%
12.1%: max response [6]

CCC[CH2][Sn](=[O])[CH2]CCC
inactive: activation [19] -6.54% | outcome [1] | Potency [3] | Potency [4] | outcome [5] | Potency [7] | max response [10] -4.87% | activation [11] 2.27% | activation [12] -1.97% | activation [13] 3.37% | max response [14] -3.37% | Potency [15] | max response [16] 5.71% | max response [17] -6.83% | Potency [20] | max response [18] 4.58%
-4.07%: max response [9]
-5.73%: max response [6]
0.661%: max response [2]

CCCOc1nn(C(=O)NS(=O)(=O)c2ccccc2C(=O)OC)c(=O)n1C
41%: max response [2]
inactive: outcome [1] | Potency [3] | Potency [4] | outcome [5] | Potency [8] | max response [10] -2.92% | activation [11] 0.234% | activation [12] -2.67% | activation [13] 0.148% | max response [14] 0.0457% | Potency [15] | max response [16] -11.6% | max response [17] -4.57% | Potency [20] | max response [18] 4.67%
-18%: max response [9]

ClC1=C(Cl)[C@@]2(Cl)[C@H]3C[C@@H](Cl)[C@H](Cl)[C@H]3[C@@]1(Cl)C2(Cl)Cl
inactive: activation [19] -1.23% | Potency [4] | outcome [5] | max response [16] -24.7%

C=CCOC(=O)C(C)(C)OC(=O)c1cc(-n2c(=O)cc(C(F)(F)F)n(C)c2=O)ccc1Cl
15.1%: max response [2]
-18.1%: max response [9]
inactive: Potency [3] | outcome [5] | Potency [7] | max response [10] 23.7% | activation [11] 4.39% | activation [13] 1.35% | max response [14] 2.63% | Potency [15] | max response [16] -16.6% | max response [17] -6.91%
-7.31%: max response [6]

COc1ccc(/C(=C/C(=O)N2CCOCC2)c2ccc(Cl)cc2)cc1OC
28.2%: max response [6]
inactive: Potency [4] | outcome [5] | Potency [7] | Potency [8] | max response [10] -50.8% | activation [11] -3.46% | activation [12] -1.84% | activation [13] -0.517% | max response [14] 0.316% | Potency [15] | max response [16] -2.69% | max response [17] -14.1% | Potency [20] | max response [18] 8.84%
24.3%: max response [9]

CON(C)C(=O)Nc1ccc(Cl)c(Cl)c1
active: Potency [13] 35.5 µM
-15.9%: max response [9]
-3.25%: max response [6]
inactive: outcome [1] | Potency [4] | Potency [7] | Potency [8] | max response [10] -0.419% | activation [11] 0.565% | activation [12] -2.01% | max response [14] -1.01% | max response [16] -26.6% | max response [17] -2.77% | Potency [20]

C[C@H]1[C@H](c2ccc(Cl)cc2)SC(=O)N1C(=O)NC1CCCCC1
inactive: Potency [4] | outcome [5] | Potency [8] | activation [11] 4.32% | activation [13] 6.81% | max response [14] -4.71% | Potency [15] | max response [16] -8.81% | Potency [20]

ClC1=C(Cl)C2(Cl)C3C4OC4C(Cl)C3C1(Cl)C2(Cl)Cl (centres undefined)
2.4%: max response [6]
-11.3%: max response [9]
inactive: outcome [1] | Potency [3] | Potency [4] | Potency [7] | Potency [8] | max response [10] -6.75% | activation [11] -0.997% | activation [12] 4.48% | activation [13] -0.371% | Potency [15] | max response [16] 0.273% | max response [17] -17.2% | Potency [20]
-5.72%: max response [2]

COC(=O)c1c(C(F)F)nc(C(F)(F)F)c(C2=NCCS2)c1CC(C)C
-95%: max response [2]
-11.1%: max response [9]
inactive: Potency [3] | Potency [4] | outcome [5] | Potency [8] | max response [10] -17.3% | activation [11] 6.04% | activation [12] -2.57% | activation [13] 2.1% | max response [14] -1.35% | Potency [15] | max response [16] 1.66% | max response [17] -8.01% | Potency [20]

CCOP(=S)(OCC)SC(CCl)N1C(=O)c2ccccc2C1=O (centres undefined)
51.4%: max response [2]
3.14%: max response [9]
inactive: outcome [1] | Potency [3] | Potency [4] | outcome [5] | Potency [8] | max response [10] 7.55% | activation [11] -5.87% | activation [12] -1.92% | activation [13] 0.999% | max response [14] -0.704% | max response [16] -13.6% | max response [17] -5.75% | Potency [20]
